# Activity calls are given as the source filed them.
# Experiments:
# [1] = test system: PRMT1 (protein arginine N-methyltransferase 1); assay: PRMT1 binders on small-molecule microarrays, primary screen, biochemical, small-molecule microarray, 635 nm fluorescence (AID 1088); conditions: small-molecule microarray binding, higher = more signal;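 also: binding of Prmt1 protein to compounds spotted on small-molecule microarray slides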
# [2] = yeast growth modulation, basal conditions, primary screen, YJM789 clinical isolate, OD600, 24 h (AID 1089);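 also: growth of clinical yeast isolate S. cerevisiae YJM 789 seeded 1000 cells per well; test concentration not given here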; conditions: S. cerevisiae YJM789 growth, higher = more signal, called active from +8 up or from −8 down
# [3] = fission yeast growth modulation, primary screen, strain 972, OD600, 24 h, no modulator (AID 1090);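 also: basal condition with compound alone and no growth modifier present; test concentration not given here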; conditions: S. pombe 972 growth, higher = more signal, called active from +8 up or from −8 down
# [4] = S. cerevisiae growth modulation with rapamycin, primary screen, strain BY4716, OD600, 96 h (AID 1091); conditions: higher = more signal, called active from +8 up or from −8 down; also: test concentration not given here
# [5] = target: Torsin-1A-interacting protein 2 (Homo sapiens) (UniProt Q8NFQ8); assay: LULL1 binders on small-molecule microarray, primary screen, cell lysate, human LULL1 lysate, 635/667 nm fluorescence (AID 1092); conditions: hLULL1 lysate binding, 635 nm fluorescence, higher = more signal;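 also: probe is lysate of COS7 cells overexpressing human LULL1; score merges per-feature 667 nm fluorescence with signal-to-noise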
# [6] = E. coli growth modulation, two-sided OD650, primary screen, E. coli filamentation project, strain DRC41, 24 h (AID 1093); conditions: OD650, 24 h, higher = more signal, called active from +8 up or from −8 down;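 also: MC1000 strain lacking acrAB efflux and sulA so SOS filamentation is blocked; test concentration not given here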
# [7] = small-molecule microarray binders of probe aLefty2, primary screen, biochemical, biotinylated probe, 635/667 nm fluorescence (AID 1094); conditions: higher = more signal;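 also: score merges spot fluorescence near 667 nm with spot signal-to-noise ratio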
# [8] = test system: Noggin (protein binding on small-molecule microarray); assay: Noggin binders on small-molecule microarray, primary screen, biochemical, 635/667 nm fluorescence (AID 1095); conditions: 635 nm fluorescence, higher = more signal;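 also: score merges 667 nm feature fluorescence with signal to noise over triplicate slides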
# [9] = target: Neurogenic locus notch homolog protein 3 (Homo sapiens) (UniProt Q9UM47); assay: NOTCH3 binders on small-molecule microarray, primary screen, biochemical, 635/667 nm fluorescence (AID 1096); conditions: NOTCH3 binding, 635 nm fluorescence, higher = more signal
# [10] = small-molecule microarray binders of probe aEGFR, primary screen, biochemical, biotinylated probe, 635/667 nm fluorescence (AID 1097); conditions: higher = more signal;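 also: probe is a biotinylated anti-EGFR antibody binding compounds printed on slides; score combines fluorescence near 667 nm and signal to noise of each spot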
# [11] = test system: Plasmodium falciparum Sir2 (PF13_0152, Sir2A); assay: pfSir2 binders on small-molecule microarrays, primary screen, biochemical, small-molecule microarray, 635 nm fluorescence (AID 1098); conditions: small-molecule microarray binding, fluorescence 635 nm; higher = more signal;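 also: score merges spot fluorescence intensity with its signal-to-noise ratio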
# [12] = small-molecule microarray binders of probe aDKK1, primary screen, biochemical, biotinylated probe, 635/667 nm fluorescence (AID 1099); conditions: higher = more signal;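 also: score merges 667nm spot fluorescence with signal to noise across triplicate slides; reference of the scale not given here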
# [13] = small-molecule microarray binders of probe aCHRDL2, primary screen, biochemical, biotinylated probe, 635/667 nm fluorescence (AID 1100); conditions: higher = more signal
# [14] = splicing luciferase reporter signal modulators, primary screen, spliceosome inhibition project, cell-based, HEK293, splice +/- reporter (AID 1101); conditions: luminescence, 24 h, higher = more signal, called active from +8 up or from −8 down;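 also: HEK293 cells carrying a splicing-competent luciferase reporter gene; test concentration not given here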
# [15] = target: Fibroblast growth factor 10 (Homo sapiens) (UniProt O15520); assay: FGF10 binders on small-molecule microarrays, primary screen, biochemical, small-molecule microarray, 635 nm fluorescence (AID 1102); conditions: FGF10 binding, fluorescence 635 nm, higher = more signal
# [16] = test system: glycogen synthase kinase-3 (GSK3A per assay name; protocol says GSK3B); assay: GSK3 binders on small-molecule microarrays, primary screen, biochemical, small-molecule microarray, 635 nm fluorescence, GSK3A (AID 1103); conditions: small-molecule microarray binding, fluorescence 635 nm; higher = more signal; also: the record names both GSK3A and GSK3B
# [17] = target: Epidermal growth factor receptor (Homo sapiens) (UniProt P00533); assay: EGFR binders on small-molecule microarrays, primary screen, biochemical, small-molecule microarray, 635 nm fluorescence (AID 1104); conditions: EGFR binding, higher = more signal;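 also: score merges 667 nm emission intensity with spot signal to noise over triplicate slides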
# [18] = target: Follistatin-related protein 3 (Homo sapiens) (UniProt O95633); assay: FSTL3 binders on small-molecule microarrays, primary screen, biochemical, small-molecule microarray, 635 nm fluorescence (AID 1105); conditions: FSTL3 binding, higher = more signal;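 also: score merges emission near 667 nm and signal to noise per printed spot across three slides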
# [19] = target: Dickkopf-related protein 1 (Homo sapiens) (UniProt O94907); assay: DKK1 binders on small-molecule microarrays, primary screen, biochemical, small-molecule microarray, 635 nm fluorescence scan (AID 1106); conditions: DKK1 binding, higher = more signal;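 also: score merges emission near 667 nm with signal to noise over three replicate slides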
# [20] = test system: Inhibin beta A chain (activin A); assay: INHBA (activin A) binders on microarrays, primary screen, biochemical, small-molecule microarray, 635 nm fluorescence scan (AID 1107); conditions: small-molecule microarray binding, higher = more signal;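 also: mouse activin A protein probed at 4.33 µg/mL on printed slides; score merges bound-protein fluorescence near 667 nm with spot signal-to-noise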
# Chain of Dickkopf-related protein 1 (Homo sapiens) (O94907 whole entry, looked up): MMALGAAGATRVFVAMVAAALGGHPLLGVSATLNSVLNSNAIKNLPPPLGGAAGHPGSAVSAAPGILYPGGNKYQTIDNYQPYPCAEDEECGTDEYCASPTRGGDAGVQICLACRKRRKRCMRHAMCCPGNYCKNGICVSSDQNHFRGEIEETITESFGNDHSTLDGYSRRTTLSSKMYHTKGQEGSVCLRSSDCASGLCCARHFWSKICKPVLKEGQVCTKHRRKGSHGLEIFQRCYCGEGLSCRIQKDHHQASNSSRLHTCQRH
# Chain of Follistatin-related protein 3 (Homo sapiens) (O95633 whole entry, looked up): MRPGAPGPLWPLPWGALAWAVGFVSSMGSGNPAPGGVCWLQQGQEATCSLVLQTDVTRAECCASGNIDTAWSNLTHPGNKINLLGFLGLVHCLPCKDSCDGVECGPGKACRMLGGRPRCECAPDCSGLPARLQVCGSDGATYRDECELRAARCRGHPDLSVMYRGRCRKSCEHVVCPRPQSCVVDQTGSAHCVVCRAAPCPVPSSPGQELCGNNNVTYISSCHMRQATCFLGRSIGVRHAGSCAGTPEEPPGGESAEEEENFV
# Chain of Epidermal growth factor receptor (Homo sapiens) (P00533 whole entry, looked up): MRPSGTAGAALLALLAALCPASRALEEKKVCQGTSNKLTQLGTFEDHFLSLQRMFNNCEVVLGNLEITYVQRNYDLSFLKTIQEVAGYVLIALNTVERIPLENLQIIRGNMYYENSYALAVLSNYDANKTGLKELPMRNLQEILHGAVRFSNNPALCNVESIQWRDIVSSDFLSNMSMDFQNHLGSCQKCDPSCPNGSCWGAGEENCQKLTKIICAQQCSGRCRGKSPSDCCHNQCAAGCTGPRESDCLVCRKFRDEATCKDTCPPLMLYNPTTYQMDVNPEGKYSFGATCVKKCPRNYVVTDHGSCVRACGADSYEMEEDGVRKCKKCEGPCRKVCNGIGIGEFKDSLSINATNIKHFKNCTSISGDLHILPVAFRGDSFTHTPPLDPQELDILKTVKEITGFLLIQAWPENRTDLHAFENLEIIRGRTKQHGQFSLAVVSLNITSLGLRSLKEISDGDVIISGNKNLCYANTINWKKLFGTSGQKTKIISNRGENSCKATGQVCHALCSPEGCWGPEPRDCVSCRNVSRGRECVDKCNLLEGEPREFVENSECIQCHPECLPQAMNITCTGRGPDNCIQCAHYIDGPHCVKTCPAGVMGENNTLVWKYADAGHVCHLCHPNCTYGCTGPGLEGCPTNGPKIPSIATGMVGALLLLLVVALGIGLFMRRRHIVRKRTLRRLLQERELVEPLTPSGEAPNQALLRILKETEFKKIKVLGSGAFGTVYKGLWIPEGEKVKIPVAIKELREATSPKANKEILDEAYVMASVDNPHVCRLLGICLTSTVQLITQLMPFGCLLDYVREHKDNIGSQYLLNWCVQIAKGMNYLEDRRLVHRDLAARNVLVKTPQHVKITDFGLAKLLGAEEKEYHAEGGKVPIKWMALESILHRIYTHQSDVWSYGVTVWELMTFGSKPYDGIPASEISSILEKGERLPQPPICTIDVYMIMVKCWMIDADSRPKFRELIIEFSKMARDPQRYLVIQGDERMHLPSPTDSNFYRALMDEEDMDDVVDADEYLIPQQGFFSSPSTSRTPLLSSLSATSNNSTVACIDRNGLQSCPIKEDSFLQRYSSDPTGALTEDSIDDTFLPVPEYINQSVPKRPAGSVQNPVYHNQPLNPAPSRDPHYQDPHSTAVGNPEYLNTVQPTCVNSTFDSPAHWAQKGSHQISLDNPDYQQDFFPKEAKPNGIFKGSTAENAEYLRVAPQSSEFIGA
# Chain of Neurogenic locus notch homolog protein 3 (Homo sapiens) (Q9UM47 whole entry, looked up): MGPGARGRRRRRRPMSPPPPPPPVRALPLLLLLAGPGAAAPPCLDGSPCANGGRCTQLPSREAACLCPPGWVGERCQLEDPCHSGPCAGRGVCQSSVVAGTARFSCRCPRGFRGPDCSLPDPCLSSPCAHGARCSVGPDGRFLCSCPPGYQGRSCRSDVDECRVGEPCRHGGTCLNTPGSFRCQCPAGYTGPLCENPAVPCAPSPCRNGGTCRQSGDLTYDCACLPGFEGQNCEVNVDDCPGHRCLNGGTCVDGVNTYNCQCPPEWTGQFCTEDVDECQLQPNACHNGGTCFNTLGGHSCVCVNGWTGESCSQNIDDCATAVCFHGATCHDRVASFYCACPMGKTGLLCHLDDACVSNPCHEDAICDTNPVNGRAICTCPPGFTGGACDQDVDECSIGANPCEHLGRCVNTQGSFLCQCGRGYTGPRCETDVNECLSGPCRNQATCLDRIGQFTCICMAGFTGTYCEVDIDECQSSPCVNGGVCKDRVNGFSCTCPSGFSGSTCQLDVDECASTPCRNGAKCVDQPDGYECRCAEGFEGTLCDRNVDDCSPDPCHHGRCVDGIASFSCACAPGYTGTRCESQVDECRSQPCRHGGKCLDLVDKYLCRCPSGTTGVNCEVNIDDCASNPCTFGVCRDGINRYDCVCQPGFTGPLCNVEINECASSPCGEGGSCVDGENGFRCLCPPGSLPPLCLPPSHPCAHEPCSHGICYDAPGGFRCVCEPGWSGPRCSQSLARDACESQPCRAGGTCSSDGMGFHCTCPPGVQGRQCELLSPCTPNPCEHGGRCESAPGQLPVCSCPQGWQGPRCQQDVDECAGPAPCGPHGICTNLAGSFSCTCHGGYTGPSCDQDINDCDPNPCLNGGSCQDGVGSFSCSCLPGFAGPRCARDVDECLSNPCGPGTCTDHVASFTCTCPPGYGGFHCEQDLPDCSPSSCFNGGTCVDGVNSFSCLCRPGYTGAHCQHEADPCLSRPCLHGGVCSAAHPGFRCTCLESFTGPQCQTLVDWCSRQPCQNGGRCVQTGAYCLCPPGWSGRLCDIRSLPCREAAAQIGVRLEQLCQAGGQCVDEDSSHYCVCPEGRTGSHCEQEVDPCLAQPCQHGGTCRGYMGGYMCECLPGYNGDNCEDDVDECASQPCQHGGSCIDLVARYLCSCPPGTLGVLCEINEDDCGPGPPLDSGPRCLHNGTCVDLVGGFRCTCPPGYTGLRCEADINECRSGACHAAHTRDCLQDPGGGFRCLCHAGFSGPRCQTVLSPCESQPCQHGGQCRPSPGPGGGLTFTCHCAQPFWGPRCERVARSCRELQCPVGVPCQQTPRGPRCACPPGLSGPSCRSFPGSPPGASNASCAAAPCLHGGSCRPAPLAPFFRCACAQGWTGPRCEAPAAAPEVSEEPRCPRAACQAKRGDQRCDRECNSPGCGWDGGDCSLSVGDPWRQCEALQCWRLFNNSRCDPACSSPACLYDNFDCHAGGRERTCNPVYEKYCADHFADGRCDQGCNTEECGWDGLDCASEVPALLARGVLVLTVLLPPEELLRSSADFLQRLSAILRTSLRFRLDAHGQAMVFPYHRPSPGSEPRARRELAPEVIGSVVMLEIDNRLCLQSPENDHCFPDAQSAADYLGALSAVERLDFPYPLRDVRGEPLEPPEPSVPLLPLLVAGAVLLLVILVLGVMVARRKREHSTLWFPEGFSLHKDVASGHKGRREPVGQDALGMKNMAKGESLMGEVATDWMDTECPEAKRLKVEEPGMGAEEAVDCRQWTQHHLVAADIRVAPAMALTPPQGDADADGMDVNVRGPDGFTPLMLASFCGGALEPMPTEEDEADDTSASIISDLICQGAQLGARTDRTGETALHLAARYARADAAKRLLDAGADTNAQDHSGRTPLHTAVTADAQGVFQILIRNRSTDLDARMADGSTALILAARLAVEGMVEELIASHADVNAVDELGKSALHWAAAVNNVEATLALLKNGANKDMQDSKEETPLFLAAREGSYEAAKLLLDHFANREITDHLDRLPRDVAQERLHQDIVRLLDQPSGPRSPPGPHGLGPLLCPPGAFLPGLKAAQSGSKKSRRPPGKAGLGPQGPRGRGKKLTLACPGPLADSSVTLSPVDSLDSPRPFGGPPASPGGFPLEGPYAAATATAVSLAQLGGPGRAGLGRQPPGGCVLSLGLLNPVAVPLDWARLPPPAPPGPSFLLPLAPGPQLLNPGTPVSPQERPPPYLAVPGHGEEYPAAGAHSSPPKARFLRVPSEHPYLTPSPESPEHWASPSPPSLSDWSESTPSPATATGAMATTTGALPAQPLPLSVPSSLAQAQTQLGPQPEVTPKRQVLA
# Chain of Fibroblast growth factor 10 (Homo sapiens) (O15520 whole entry, looked up): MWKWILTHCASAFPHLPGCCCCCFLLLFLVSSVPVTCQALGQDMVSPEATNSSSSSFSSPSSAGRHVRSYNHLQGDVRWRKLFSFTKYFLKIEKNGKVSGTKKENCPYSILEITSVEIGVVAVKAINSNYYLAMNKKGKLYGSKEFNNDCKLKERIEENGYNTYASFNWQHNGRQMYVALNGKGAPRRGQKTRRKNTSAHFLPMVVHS
# Chain of Torsin-1A-interacting protein 2 (Homo sapiens) (Q8NFQ8 whole entry, looked up): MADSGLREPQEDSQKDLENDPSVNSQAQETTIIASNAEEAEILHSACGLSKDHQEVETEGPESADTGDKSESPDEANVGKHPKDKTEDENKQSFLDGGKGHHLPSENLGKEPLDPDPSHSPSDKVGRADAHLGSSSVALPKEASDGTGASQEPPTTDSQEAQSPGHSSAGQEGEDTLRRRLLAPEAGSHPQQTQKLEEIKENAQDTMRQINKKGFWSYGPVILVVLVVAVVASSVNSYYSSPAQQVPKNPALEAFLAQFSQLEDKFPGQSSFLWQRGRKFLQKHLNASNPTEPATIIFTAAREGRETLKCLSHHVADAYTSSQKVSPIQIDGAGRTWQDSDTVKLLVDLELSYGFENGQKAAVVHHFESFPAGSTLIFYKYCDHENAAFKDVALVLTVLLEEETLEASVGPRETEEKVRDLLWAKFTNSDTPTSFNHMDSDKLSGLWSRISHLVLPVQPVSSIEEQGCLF
Structure (SMILES),composite z-score [1],z-score [2],z-score [3],z-score [4],composite z-score [5],z-score [6],composite z-score [7],composite z-score [8],composite z-score [9],composite z-score [10],composite z-score [11],composite z-score [12],composite z-score [13],z-score [14],composite z-score [15],composite z-score [16],composite z-score [17],composite z-score [18],composite z-score [19],composite z-score [20]
C=C/C=C/[C@@H]1C(=C)CN([C@@H](Cc2ccccc2)C(=O)OC)[C@H]1[C@@H](O)Cc1ccccc1,1.44,-0.03 (inactive),-1.63 (inactive),0.415 (inactive),1.57,0.85 (inactive),-0.0975,0.0905,0.731,-0.0228,0.742,-0.369,-0.186,0.844 (inactive),0.716,0.754,-0.08,0.509,0.473,1.2
C=CCN1C(=O)[C@@]2(O[C@@H](CCO)[C@H]([Si](C)(C)c3ccc(OC)cc3)[C@H]2C)c2cc(N3CCOC3=O)ccc21,0.989,1.53 (inactive),0.885 (inactive),9.68 (active),1.86,0.976 (inactive),-0.0755,-0.355,0.347,-0.134,0.392,0.0757,0.213,-0.887 (inactive),-0.0196,0.612,-0.114,0.0282,-0.381,-0.171
CC(C)CNC(=O)[C@@]1(C)c2ccccc2C(=O)N(Cc2cc(C(F)(F)F)cc(C(F)(F)F)c2)[C@H]1c1ccc(CO)cc1,1.3,-0.721 (inactive),0.4 (inactive),-0.699 (inactive),1.16,0.497 (inactive),0.0481,-0.558,-0.966,-0.1,0.386,-0.147,0.587,0.0167 (inactive),-0.631,-1.02,-0.647,-0.522,-0.6,0.32
CC(C)C[C@@H]1NC(=O)[C@@H]2C[C@H](C(=O)NCCCCCC[N+](C)(C)C)[C@H](c3cccc(OCCO)c3)N2C1=O,1.58,-0.632 (inactive),0.806 (inactive),0.24 (inactive),3.23,-0.209 (inactive),-0.135,-0.143,0.766,-0.0572,1.78,-0.294,0.512,-0.261 (inactive),0.225,0.221,-0.138,-0.168,0.449,0.327
C=C(/C(=C/C[C@H](OC(=O)c1ccncc1)c1ccccc1OCCO)c1cnc2ccccc2c1)C(C)C,1.54,-2.36 (inactive),-0.555 (inactive),2.22 (inactive),2.27,-0.0584 (inactive),-0.0632,1.13,1.02,-0.0828,1.06,-0.117,0.37,0.82 (inactive),1.47,1.06,1.15,1.59,1.07,1.72
COc1cc(NN2C(C(O)c3cc(OC)c(OC)c(OC)c3)C=CC3C(=O)N(c4ccccc4)C(=O)C32)cc(OC)c1OC (stereo not given),1.51,0.613 (inactive),0.712 (inactive),0.219 (inactive),2.93,-1.94 (inactive),0.688,1.34,1.02,0.139,0.815,0.981,0.561,0.269 (inactive),1.26,1.3,0.165,1.1,0.101,0.759
O=C1O[C@H](c2ccccc2)[C@H](c2ccccc2)N2[C@H]1[C@@H](C(=O)O)[C@]1(C(=O)Nc3ccc(C#CC4(O)CCCCCC4)cc31)[C@H]2c1ccc(O)cc1,0.871,-0.386 (inactive),-1.22 (inactive),-1.76 (inactive),3.14,2.04 (inactive),-0.142,-0.292,0.0139,0.192,0.502,-0.2,0.14,-0.574 (inactive),0.0884,-0.103,0.161,-0.544,-0.297,0.138
COC(=O)C1=CC(CCCO)=CC(C)N(Cc2cccc(OC(F)(F)F)c2)C=C1C(=O)OC (stereo not given),0.897,-0.743 (inactive),-2.12 (inactive),0.219 (inactive),2.65,-1.53 (inactive),-0.0712,-0.296,0.532,-0.02,0.325,0.116,0.259,-0.488 (inactive),0.278,-0.606,-0.94,0.0535,-0.695,0.383
NC(=O)NCC#Cc1ccc2c(c1)[C@]1(C(=O)N2)[C@H](C(=O)N2CCN(c3ncccn3)CC2)[C@H]2C(=O)O[C@H](c3ccccc3)[C@H](c3ccccc3)N2[C@@H]1c1ccc(OCCO)cc1,1.18,2.47 (inactive),2.31 (inactive),5.27 (inactive),1.89,1.37 (inactive),-0.0321,0.513,1.13,-0.0271,0.695,0.23,0.433,-0.245 (inactive),0.766,-0.364,0.669,1.08,0.151,0.926
